# In PubChem BioAssay (NCATS):
# Activity calls are given as the source filed them. The call rests on the fitted dose curve; in most records, active means well fitted curve in the direction sought with a large enough effect; inconclusive means small, poorly fitted or top-dose-only effect, or another doubt; inactive means no such curve, though single readings can be large or run the other way.
# Target: Guanine nucleotide-binding protein G(i) subunit alpha-1 (Homo sapiens) (UniProt P63096)
# Experiment: qHTS Assay for Inhibitors of RGS12 GoLoco Motif Activity (Green Fluorophore) (AID 879);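 further: negative values mean loss of peptide binding seen as reduced polarization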
# Conditions: Galphai1/FITC-RGS12 GoLoco peptide, fluorescence polarization; series mostly up to 57.1 µM
# From the text: Assay Overview: NIH Molecular Libraries Screening Centers Network [MLSCN] NIH Chemical Genomics Center [NCGC] MLSCN Grant: NS053754-01 Assay Provider: Siderovski, David P, University of North Carolina at Chapel Hill G-protein-coupled receptors (GPCRs) are major targets for drug discovery. The regulator of G-protein signaling (RGS)-protein family has important roles in GPCR signal transduction. RGS proteins contain a conserved RGS-box, which is often accompanied by other signaling regulatory elements. RGS proteins accelerate the deactivation of G proteins to reduce GPCR signaling; however, some also have an effector function and transmit signals. Combining GPCR agonists with RGS inhibitors should potentiate responses, and could markedly increase the agonist's regional specificity. The diversity of RGS proteins with highly localized and dynamically regulated distributions in brain makes them attractive targets for pharmacotherapy of central nervous system disorders. […] A complex of Gai1 and fluorescently labeled G-alpha-binding peptide (the "GoLoco motif") derived from RGS12 is incubated with library members. Inhibitors of the binding are detected by a decrease in the fluorescence polarization (FP) of the fluorophore. Protein was supplied by Prof. David Siderovski, University of North Carolina at Chapel Hill.
# Assay Protocol: Reagents/Controls: Assay Buffer: 10 mM Tris-HCl, 150 mM NaCl, 0.1 mM GDP (prepared fresh), and 0.05% NP40 at pH 7.5. […] 10 nM FITC labeled peptide/50 nM protein in columns 1, 2, 5 - 48. Titration of unlabeled peptide control ([H][…][NH2], custom synthesized and HPLC-purified by Tufts University Core Facility) from 10 mM, then 1:2 dilution, 16-point in duplicate, pin-transferred to column 2, rows 1 to 32. Column 1 is neutral. FITC-labeled RGS12-GoLoco peptide was custom-synthesized and HPLC-purified by Michael Berne of Tufts University Assay Steps. Four uL of reagents were dispensed to 1536-well Greiner black solid-bottom plates. Compounds and controls (23 nL) were transferred via Kalypsys PinTool. The plates were incubated for 10 min at room temperature, and then read on ViewLux (Perkin-Elmer) High-throughput CCD imager using FITC polarization filter sets for the fluorescein-labeled decapeptide probe.During dispense, reagent bottles were kept submerged into 4 deg C water bath and all liquid lines were covered with aluminum foil to minimize probe and protein degradation. All screening operations were performed on a Kalypsys robotic system (Kalypsys, Inc., San Diego, CA) containing one RX-130 and two RX-90 anthropomorphic robotic arms.
# Chain of Guanine nucleotide-binding protein G(i) subunit alpha-1 (Homo sapiens) (P63096 whole entry, looked up): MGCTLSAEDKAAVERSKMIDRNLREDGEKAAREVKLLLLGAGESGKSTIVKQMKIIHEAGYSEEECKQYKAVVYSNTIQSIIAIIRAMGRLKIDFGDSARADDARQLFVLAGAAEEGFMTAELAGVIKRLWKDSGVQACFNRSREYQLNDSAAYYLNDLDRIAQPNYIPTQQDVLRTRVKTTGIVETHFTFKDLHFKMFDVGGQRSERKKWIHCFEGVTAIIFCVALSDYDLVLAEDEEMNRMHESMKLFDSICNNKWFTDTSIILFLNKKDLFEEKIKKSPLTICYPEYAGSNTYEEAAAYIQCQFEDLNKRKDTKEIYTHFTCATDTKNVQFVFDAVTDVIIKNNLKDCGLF
row,Structure (SMILES),outcome
1,Nc1ncnc2c1ncn2[C@@H]1CCCO1,inactive
2,OC[C@@H]1O[C@@H](n2cnc3c(NC4CCCCC4)ncnc32)[C@@H](O)[C@H]1O,inactive
3,Cc1ccccc1/C=C\C1=NCCN1,inactive
4,C[C@@H](C(=O)O)c1ccc(C[C@@H]2CCCC2=O)cc1,inactive
5,C[C@H](N)C(=O)OC(C)(C)Cc1ccc(Cl)cc1,inactive
6,COc1cc2c(cc1O)CC[C@@H]1[C@@H]2CC[C@@]2(C)[C@H](O)CC[C@H]12,inactive
7,CCCCCCCCCC[Si](C)(C)CCC(=O)N[C@@H](Cc1ccc(C)cc1)c1ccccc1,inactive
8,Nc1nc2c(nc(Br)n2[C@@H]2O[C@H]3COP(=O)(O)O[C@@H]3[C@H]2O)c(=O)[nH]1,inactive
9,CSC(N)=NCCC[C@@H](N)C(=O)O,inactive
10,OC[C@@H]1NC[C@@H](O)[C@H]1O,inactive
11,C[C@@]12C(=O)OC(=O)[C@@]1(C)[C@H]1CC[C@@H]2O1,inactive
12,CN[C@]1(C)[C@@H]2CC[C@@H](C2)C1(C)C,inactive
13,C[C@H]1CN(S(=O)(=O)c2cccc3cnccc23)CCN1,inactive
14,C[C@H](O)[C@H](O)[C@@H]1CNc2nc(N)[nH]c(=O)c2N1,inactive
15,CN1[C@@H]2CC[C@H]1CC(OC(=O)[C@@H](CO)c1ccccc1)C2 (stereo not given in full),inactive
16,O[C@H](CN1CCN(c2cccc(Cl)c2)CC1)C(c1ccccc1)c1ccccc1,inactive
17,COc1cc([C@H](O)C(=O)O)ccc1O,inactive
18,CCCC[S@@](=N)(=O)CC[C@@H](N)C(=O)O,inactive
19,Nc1nc(N)c2nc(CNc3ccc(C(=O)N[C@H](CCC(=O)O)C(=O)O)cc3)cnc2n1,inactive
20,C[C@@H]1O[C@@H](n2cc(F)c(=O)[nH]c2=O)[C@H](O)[C@@H]1O,inactive

row,Structure (SMILES),outcome
1,OC[C@@H]1O[C@@H](n2cnc3c(NC4CCCC4)ncnc32)[C@@H](O)[C@H]1O,inactive
2,CCCCCCCCCCCCCCCC(=O)NC[C@@H](COP(=O)([O-])OCC[N+](C)(C)C)OCC,inactive
3,CC(C)[C@@H]1NC(=O)[C@H](CCCCN)NC(=O)[C@H](Cc2c[nH]c3ccccc23)NC(=O)[C@H](Cc2ccc(O)cc2)NC(=O)[C@H](C)N(C)C(=O)[C@H](Cc2ccccc2)NC1=O,inactive
4,[N-]=[N+]=Nc1ccc(C(=O)CSC[C@@H](NC(=O)CC[C@@H](N)C(=O)O)C(=O)NCC(=O)O)cc1,inactive
5,Cc1ccccc1N1CCN(S(=O)(=O)C[C@@]23CC[C@H](C[C@H]2NC(=O)[C@@H](N)CCS(C)(=O)=O)C3(C)C)CC1,inactive
6,C[C@@H]1C[C@@H]2[C@H]3CCC4=CC(=O)C=C[C@]4(C)[C@]3(Cl)[C@@H](O)C[C@@]2(C)[C@@]1(O)C(=O)CO,inactive
7,O=C(O)[C@H]1C[C@H](C(=O)O)N1,inactive
8,O=C(O)/C=C\[C@H](O)c1ccc(Cl)cc1,inactive
9,OC[C@@H]1O[C@H](O)[C@@H](Cl)[C@H](O)[C@@H]1O,inactive
10,N[C@@H]1C=CC=C(C(=O)O)C1,inactive
11,COc1cc([C@@H](O)CO)ccc1OS(=O)(=O)O,inactive
12,Nc1c2c(nc3ccccc13)CCC[C@H]2O,inactive
13,NC[C@H](O)C1CCCCCCC1,inactive
14,C[C@@H](Cc1ccccc1)Nc1ncnc2c1ncn2[C@@H]1O[C@@H](CO)[C@H](O)[C@@H]1O,inactive
15,CC(=O)[C@@H]1CC[C@@H]2[C@@H]3CC=C4C[C@H](OS(=O)(=O)O)CC[C@@]4(C)[C@H]3CC[C@]21C,inactive
16,NC(N)=N[C@H](CCC(=O)O)C(=O)O,inactive
17,CC1=C(C(=O)O)N2C(=O)[C@@H](NC(=O)[C@@H](N)C3=CCC=CC3)[C@@H]2SC1,inactive
18,Cc1ccccc1CNc1ncnc2c1ncn2[C@@H]1O[C@@H](CO)[C@H](O)[C@@H]1O,inactive
19,CN[C@@H](CC(C)C)C(=O)N[C@@H]1C(=O)N[C@H](CC(N)=O)C(=O)N[C@H]2C(=O)N[C@H]3C(=O)N[C@H](C(=O)N[C@H](C(=O)O)c4cc(O)cc(O)c4-c4cc3ccc4O)[C@H](O)c3ccc(c(Cl)c3)Oc3cc2cc(c3O[C@@H]2O[C@@H](CO)[C@@H](O)[C@@H](O)[C@H]2O[C@H]2C[C@](C)(N)[C@H](O)[C@H](C)O2)Oc2ccc(cc2Cl)[C@@H]1O,inactive
20,Cc1cccc(C)c1OC[C@@H](N)C(C)C,inactive
